Compound activity from PubChem BioAssay.
CYP2C19 activ – human CYP2C19 activators, primary screen, biochemical, luminescence; Cytochrome P450 2C19 (Homo sapiens), P33261; AID 1025, 2008; recombinant CYP2C19, luciferin-H EGE luminescence; hits give high values; 0 = fully inhibited enzyme, 1 = untreated enzyme; activation factor at 5 µM; 96,000 tested, under 10 active;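 active = activation factor of at least 2 at 5 µM in the primary screen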;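 also: 0 = wells with 2.5 mM tranylcypromine and 1 = vehicle-only wells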
CYP2C19 inhib – blockers of cytochrome P450 2C19 activity – biochemical, luminescence, ADME assay, primary screen. P33261. CYP2C19 Supersomes, luciferin-H EGE luminescence, 30 min. inhibition, % at 5 µM. actives 21% (n = 96,000);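 active = CYP2C19 inhibition above a set limit at 5 µM in the primary screen, cut at about 50% in these data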;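 also: plate controls were negative control wells for no effect and 2.5 mM tranylcypromine positive control for full effect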
Cav32 inh – Cav3.2 calcium influx blockers – cell-based, Fluo-4 calcium fluorescence, FDSS, MLSMR library, primary screen; B-score at 10 µM; AID 449739, 2010; Voltage-dependent T-type calcium channel subunit alpha-1H (Homo sapiens), O95180; Cav3.2-expressing cells; hits give low values; actives 4% (n = 100,000);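 active = single-dose well whose peak fluorescence ratio is a statistical outlier from its plate by either plate-standardised score or position-corrected B-score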
CYP2C9 activ – human CYP2C9 activators, primary screen, biochemical, luminescence; Cytochrome P450 2C9 (Homo sapiens), P11712; recombinant CYP2C9, luciferin-H conversion; hits give high values; factor 1 = untreated enzyme, 0 = blocked; activation factor at 5 µM; actives 1.4% (n = 96,000);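 active = activation factor of 2 or more for CYP2C9 at a 5 µM dose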;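 also: 0 = sulfaphenazole-blocked wells and 1 = vehicle-only wells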
CYP2C9 inh – blockers of cytochrome P450 2C9 activity – biochemical, luminescence, ADME assay, primary screen. P11712. actives 20% (n = 96,000). inhibition, % at 5 µM. AID 777, 2007. CYP2C9 Supersomes, luciferin-H conversion;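 active = blocking of liver enzyme CYP2C9 beyond about 50% at 5 µM, limit read from the data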
The depositor's hits bear a star; . = no result shown. Sampled rows, rich in hits. Any-hit rate of the full collection: about 27%.

SMILES	CYP2C19 activ	CYP2C19 inhib	Cav32 inh	CYP2C9 activ	CYP2C9 inh
COc1ccc(-n2nnnc2-c2cccc(OC)c2)cc1	0	99*	-2.7	0.2	85*
CCc1ccc2c(CN3CCc4ccccc43)cc(=O)oc2c1	0.1	94*	-2.6	0.6	44
COC(=O)c1ccc(NC(=S)NC(=O)c2cc(-c3ccccc3)nc3ccccc23)cc1	0.8	15	-1.6	0.8	20
COc1cccc(NC(=O)CCS(=O)(=O)c2cccs2)c1	0.4	60*	1.1	0.4	58*
CCOC(=O)Cc1csc(NC(=O)CC(C)(C)C)n1	1	3	-0.096	1	-1
CCC(C)NC(=O)c1cc2cc3ccc(OC)cc3nc2s1 (centres undefined)	0.2	76*	-0.24	0.2	84*
COC(=O)c1sc(N)c(C(=O)OC)c1COC(=O)C1CC(=O)N(Cc2ccco2)C1 (centres undefined)	0.2	79*	-2	0.1	91*
COCCCNC(NC(=O)c1ccc(Cl)cc1)C(Cl)(Cl)Cl (centres undefined)	0.6	43	0.29	0.7	25
CNC(=O)NC(=O)CSc1ncc(C(F)(F)F)cc1Cl	1	1	-0.042	1.2	-21
N#Cc1nc(-c2ccccc2F)oc1NCCc1ccccc1	0.6	36	-0.2	0.5	46
CCOC(=O)CCn1c2nc(C)cc(C)c2c(=O)n1-c1ccccc1	0.4	56*	0.7	0.9	7
COc1ccc(-c2nnn(CC(=O)N(Cc3cccs3)C(C)C(=O)NC3CCCC3)n2)cc1OC (centres undefined)	0.4	57*	-0.61	0.5	52*
CCOC(=O)c1c(C)[nH]c(C(=O)COC(=O)c2ccc(N3CCCC3=O)cc2)c1C	1	0	-0.025	0.1	90*
COc1ccccc1C(=O)NCCn1cc(SCC(=O)Nc2nnc(C)s2)c2ccccc21	0.6	44	-0.057	0.2	76*
Cc1ccc(CNC(=O)C(=O)NCCCn2ccnc2)cc1	.	.	0.27	.	.
C=CCn1c(SCC(=O)NC(=O)NCc2ccco2)nc2sc(CC)cc2c1=O	0.6	38	-0.024	0.3	71*
N#Cc1nc(-c2cccs2)oc1N1CCN(Cc2ccccc2)CC1	0.8	19	-0.82	1.2	-17
CCOc1ccc(C(Nc2ccc(C)cc2)P2(=O)OCCC(C)O2)cc1 (centres undefined)	0.5	54*	0.78	0.4	58*
CCN(CC)S(=O)(=O)c1cccc(S(=O)(=O)c2cccc(S(=O)(=O)N(CC)CC)c2)c1	0.1	91*	-5.3*	0.3	70*
Cc1[nH]c2ccccc2c1-c1nc2ccccc2[nH]1	0.6	39	-0.072	0.3	68*
O=C(CCCOc1ccc(Cl)cc1Cl)N1CCc2ccccc2C1	.	.	-3.7	.	.
Cc1ccc(C)c(NC(=O)Cn2nc(C)c3ccccc3c2=O)c1	0.9	14	-0.037	1	1
COCCn1c(-c2ccc(OC)cc2)nc2oc3cc(OC)ccc3c(=O)c2c1=O	1.1	-5	1.3	1	-3
CCOc1ccc2nc(NC(=O)c3ccc(OC)c(S(=O)(=O)N4CCOCC4)c3)sc2c1	0.9	11	-0.46	0.7	25
CCOc1ccccc1N(CC(=O)NC(C)(C)C)C(=O)Cn1nnc(-c2ccc(C)o2)n1	0.7	32	-0.64	0.7	25
SMILES	CYP2C19 activ	CYP2C19 inhib	Cav32 inh	CYP2C9 activ	CYP2C9 inh
N#CCCn1c(C(C#N)(CCC#N)CCC#N)nc2ccccc21	1.1	-12	1.3	1.1	-8
Cc1ccc(CN(C(=O)c2cc3ccccc3oc2=O)C2CCS(=O)(=O)C2)cc1 (centres undefined)	0.9	8	-2	0.7	29
CCCCN(C(=O)Cc1cccs1)c1nnc(-c2cccnc2)s1	.	.	0.73	.	.
N#CC(C#N)=CC1=C2OC(c3ccccc3)=CC(c3ccccc3)=C2CCC1	0.6	40	-1.1	0.2	79*
Cc1cc(NC(=O)CSc2ccc3nnc(-c4cccnc4)n3n2)no1	0.9	14	.	0.6	39
O=C(Cn1nnc(-c2ccc(OCc3ccccc3F)cc2)n1)N1CCOCC1	.	.	0.22	.	.
COc1ccc(N2CCN(C(=O)NC3CCCCC3)CC2)cc1	.	.	0.27	.	.
O=C(c1ccc(CNc2c(N3CCOCC3)c(=O)c2=O)cc1)N1CC=C(c2ccccc2)CC1	0.6	43	0.43	0.4	59*
COc1cc(C)nc(N(C)S(=O)(=O)c2ccccc2Cl)n1	0.3	73*	-0.43	0.8	23
Cc1onc(-c2ccccc2)c1C(=O)Nc1ccncc1	0.1	92*	0.95	0.1	90*
CCOC(=O)c1cccc(-n2c(C)nc3ccccc3c2=O)c1	0.9	13	0.6	0.9	8
COc1ccc(OC)c(NC(=O)Cn2cc(C#N)c3ccccc32)c1	0.2	85*	-0.13	0.2	80*
COC(=O)c1cc(OC)c(OC)cc1N=CC1=C(O)CC(C)(C)CC1=O	0.7	27	1.8	0.7	30
COC(=O)C(Cc1cnc(Cl)s1)(C(=O)OC)c1ccc([N+](=O)[O-])cc1	0.1	91*	-2.2	0.3	73*
Cc1cc(NC(=O)c2ccco2)ccc1-n1cnnn1	0.7	33	0.68	0.7	31
CCOc1ccc(N2C(=O)CC(N)C2=O)cc1 (centres undefined)	.	.	0.91	.	.
COC(=O)c1ccc(Cn2nc(C)c(Br)c2C)cc1	0	99*	-0.86	0.3	70*
COc1ccc(OC)c(CCNC(=O)Cn2sc3nc(C)cc(C)c3c2=O)c1	0.8	22	0.18	0.4	65*
COc1ccccc1-c1nnc(SCC(=O)Nc2ccc(S(N)(=O)=O)cc2)n1C	0.6	38	0.59	0.2	76*
O=C(Cn1sc2ccccc2c1=O)NC12CC3CC(CC(C3)C1)C2	0.6	39	.	0.1	90*
CCOc1ccc(C(=O)NCC(=O)OCC(=O)Nc2ccccc2OC)cc1	0.5	46	1.2	1.2	-21
CCC(C)c1c(O)nc(SCC(=O)Nc2ccccc2)[nH]c1=O (centres undefined)	0.3	73*	-0.95	0.2	76*
CCn1c(SCC(=O)c2ccc(Cl)cc2)nnc1-c1cccs1	0.3	70*	-0.35	0.8	25
Cn1nc(C(F)(F)F)c2cc(NC(=O)OCc3ccc(F)cc3)sc21	0.5	52*	-2.5	2.5*	-148
COc1ccccc1NC(=O)Nc1ccnn1Cc1cccs1	0.4	63*	0.019	0.7	30
CC(SC1CCCC1)C(=O)Nc1ccnn1C(C)C (centres undefined)	1	4	0.76	1	4
